Consider 86 sequences from paper PMC10668032, “Altered binding affinity of SIX1-Q177R correlates with enhanced WNT5A and WNT pathway effector expression in Wilms tumor”.

In all, about 33,000 sequences were measured (“e-score”: median about -0.05, highest 2% from about 0.38 on). What follows is part of a selection rich in the highest values, with near analogues and random picks from the rest.

The target in the assay is T1, SIX1-Q177R homeodomain (human, UniProt Q15475 108-198, Q177R).
T1 sequence: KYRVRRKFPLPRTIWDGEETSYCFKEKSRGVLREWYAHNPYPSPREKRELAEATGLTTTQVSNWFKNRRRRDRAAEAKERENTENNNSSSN
Description: universal protein binding microarray; Universal all-10-mer PBM (8x60K, AMADID 030236), 300 nM GST-tagged protein, Alexa Fluor 488 anti-GST; buffer, salt, pH and temperature not stated (as in Berger); high values mean tight binding. The following applies: protein: ivt; tags: N-terminal GST; dsDNA, one strand shown. A digest of the protocol: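 Duplicate protein binding microarrays (universal 'all 10-mer', 8×60K format) were incubated with GST-tagged homeodomains at 300 nM final concentration. Binding was quantified as 8-mer E-scores with the Universal PBM Analysis Suite.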
For ACCCTGTG, the binding signal came to 0.207 ± 0.0277 E-score.

For CTGCCCGC, the binding signal came to 0.163 ± 0.0123 E-score.

ACCCCCCC: the binding signal stood at 0.31 ± 0.0449 E-score.

ACCAAGAG: the binding signal came out at 0.213 ± 0.0142 E-score.

Take CGGGATAC: the binding signal is 0.281 ± 0.0031 E-score.

On to CGGGGTCA, for which the binding signal was 0.269 ± 0.0255 E-score.

As to CCGGACAC, the binding signal amounted to 0.427 ± 0.0142 E-score.

For the sequence CCACCCGA, the binding signal was 0.206 ± 0.00492 E-score.

Turning to AGGTATCC, the binding signal worked out at 0.344 ± 0.00693 E-score.

In the case of ATGGGTGC, the binding signal stood at 0.154 ± 0.0381 E-score.

Take ACACTTGG: the binding signal was 0.329 ± 0.018 E-score.

Take AACAGTGT: the binding signal was found to be 0.323 ± 0.0244 E-score.

As for CGGGTAAC, the binding signal came out at 0.2 ± 0.000757 E-score.

For the sequence CGTGACAC, the binding signal worked out at 0.454 ± 0.00689 E-score.

As for CCCACCCG, the binding signal was 0.194 ± 0.0228 E-score.

In the case of ATACACGG, the binding signal is 0.401 ± 0.0111 E-score.

Consider CCTTGTAA, for which the binding signal was 0.244 ± 0.024 E-score.

Take ACACTTTG: the binding signal was determined as 0.31 ± 0.0292 E-score.

On to AAAGGGGG, for which the binding signal came to 0.233 ± 0.0235 E-score.

CGTGTGCA: the binding signal worked out at 0.202 ± 0.0212 E-score.

Regarding CCAGTGGG, the binding signal was 0.224 ± 0.0185 E-score.

AGTACACC: the binding signal is 0.4815 ± 0.00102 E-score.

With ACGACACG, the binding signal stood at 0.426 ± 0.0132 E-score.

Turning to CAAGGGTG, the binding signal came out at 0.252 ± 0.0109 E-score.

For ACCCCTAC, the binding signal was 0.294 ± 0.0164 E-score.

GGGTTGTA: the binding signal worked out at 0.169 ± 0.0161 E-score.

Consider CTGATACA, for which the binding signal came out at 0.24 ± 0.00405 E-score.

As to CTGATACC, the binding signal worked out at 0.312 ± 0.00631 E-score.

Turning to ACGTGTTA, the binding signal amounted to 0.352 ± 0.0237 E-score.

Regarding CTGGAGTC, the binding signal came to 0.1843 ± 0.00156 E-score.

On to CGGGGTCC, for which the binding signal turned out to be 0.241 ± 0.0168 E-score.

For the sequence ATCCCCAC, the binding signal was found to be 0.211 ± 0.0453 E-score.

With CCTGTGTC, the binding signal was found to be 0.229 ± 0.0614 E-score.

Consider CAGTGTCC, for which the binding signal was 0.374 ± 0.0168 E-score.

For the sequence TACACAGA, the binding signal turned out to be 0.152 ± 0.0583 E-score.

As for ACACAATG, the binding signal was 0.164 ± 0.079 E-score.

With GTGTCATA, the binding signal was determined as 0.458 ± 0.00496 E-score.

For AACACGGA, the binding signal worked out at 0.372 ± 0.0198 E-score.

As to GTGGTGTA, the binding signal was 0.481 ± 0.00765 E-score.

As to GTGTAGAA, the binding signal worked out at 0.427 ± 0.0121 E-score.

Consider TCACACGA, for which the binding signal stood at 0.226 ± 0.00234 E-score.

Turning to CAGAGGGG, the binding signal worked out at 0.193 ± 0.0159 E-score.

As to ACCCAGCG, the binding signal came out at 0.168 ± 0.00443 E-score.

For ACCCTGTA, the binding signal amounted to 0.153 ± 0.0186 E-score.

For the sequence ACACGCAA, the binding signal was 0.3952 ± 0.00317 E-score.

Consider CCGGATCC, for which the binding signal came to 0.249 ± 0.0202 E-score.

Regarding CACGACTA, the binding signal was found to be 0.22 ± 0.0605 E-score.

Regarding ACTACACC, the binding signal was determined as 0.4877 ± 0.000997 E-score.

In the case of CAATAGTG, the binding signal is 0.17 ± 0.0397 E-score.

Turning to GGATCTGA, the binding signal was 0.194 ± 0.0532 E-score.

With ATACCGCG, the binding signal is 0.238 ± 0.0151 E-score.

On to GCGACACA, for which the binding signal came to 0.262 ± 0.0569 E-score.

In the case of CAGGGTGG, the binding signal came out at 0.161 ± 0.0171 E-score.

As for CCCGAAGG, the binding signal was determined as 0.193 ± 0.0115 E-score.

In the case of AGTGTTTA, the binding signal was found to be 0.296 ± 0.0461 E-score.

Turning to CACCTTTA, the binding signal came to 0.223 ± 0.0267 E-score.

With CAACACGG, the binding signal turned out to be 0.38 ± 0.0301 E-score.

Take CACACGGA: the binding signal worked out at 0.253 ± 0.0652 E-score.

Regarding ATAGTATA, the binding signal was 0.175 ± 0.0632 E-score.

As for TCGGGTCA, the binding signal was found to be 0.197 ± 0.0386 E-score.

On to CTAGTCAC, for which the binding signal worked out at 0.19 ± 0.0126 E-score.

For GGATCAGA, the binding signal came out at 0.17 ± 0.0215 E-score.

For the sequence ATACACCA, the binding signal was 0.47 ± 0.0019 E-score.

As for ACCCTGAG, the binding signal is 0.245 ± 0.0251 E-score.

For the sequence ACTCCGAT, the binding signal came out at 0.182 ± 0.0265 E-score.

ACGTGTCC: the binding signal is 0.347 ± 0.017 E-score.

Regarding ACACCCAC, the binding signal was 0.4683 ± 0.00307 E-score.

On to GATACACC, for which the binding signal was determined as 0.469 ± 0.00549 E-score.

On to AACACGTT, for which the binding signal is 0.272 ± 0.0421 E-score.

Regarding TACGGACA, the binding signal turned out to be 0.168 ± 0.019 E-score.

Regarding CGAAAACA, the binding signal was determined as 0.186 ± 0.0616 E-score.

As to CACACAGG, the binding signal was 0.182 ± 0.0584 E-score.

On to GCGGAGTA, for which the binding signal was found to be 0.241 ± 0.0385 E-score.

For CGCGTGTC, the binding signal was determined as 0.414 ± 0.00637 E-score.

As for GGGGTCCA, the binding signal was determined as 0.268 ± 0.0349 E-score.

Regarding CCGATCCC, the binding signal stood at 0.221 ± 0.00253 E-score.

In the case of ATACCTCC, the binding signal came to 0.231 ± 0.0309 E-score.

Take CCGTGATC: the binding signal came to 0.165 ± 0.0407 E-score.

Turning to CGACTAAC, the binding signal amounted to 0.192 ± 0.0385 E-score.

With AGGTGTGC, the binding signal turned out to be 0.322 ± 0.019 E-score.

For CACGTATA, the binding signal came out at 0.2103 ± 0.000226 E-score.

As for CTACACTA, the binding signal amounted to 0.401 ± 0.013 E-score.

Turning to ACACGATA, the binding signal stood at 0.3751 ± 0.00175 E-score.

ACGCCACT: the binding signal came to 0.159 ± 0.00951 E-score.

As to ACACCAGC, the binding signal worked out at 0.4638 ± 0.00122 E-score.

For AAAGGGTG, the binding signal came to 0.317 ± 0.00321 E-score.
